# Source: PubChem BioAssay (Tox21)
# Several values for one entry are separate records, joined by “and”; a condition that tells them apart may be missing. Equal entries are not always repeated. Inconclusive results are not listed. Entries that show only a call come without a potency. More than one record can exist for a structure, and the calls need not agree. Activity calls are given as the source filed them. Unless noted, calls follow the shape of the full dose curve.
# Tests used:
# [1] = Nuclear factor erythroid 2-related factor 2/antioxidant responsive element (Nrf2/ARE) small molecule agonists: qHTS cell viability counter screen in human keratinocytes (AID 1919968; active = well fitted curve in the direction sought with a large enough effect in the repeat runs; an effect the other way counts as inactive or inconclusive; also: nearly all actives have a fitted effect of over 55% in size; also: potency is read from the fitted curve at half-maximal effect)
# Method in brief: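 KeratinoSens HaCaT cells, 1,500/well, preincubated 5 h, then exposed to compounds in DMSO for 23 h at 37 C/5% CO2. Viability read as CellTiter-Fluor fluorescence after 1 h, in the same wells as the ARE-luciferase read.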
# [2] = Nuclear factor erythroid 2-related factor 2/antioxidant responsive element (Nrf2/ARE) small molecule agonists: luciferase reporter gene qHTS assay in human keratinocytes (AID 1919969); also: nearly all actives have a fitted effect of over 35% in size; also: potency is read from the fitted curve at half-maximal effect
# [3] = G protein-coupled receptor (GPCR) small molecule agonists, calcium flux assay: HEK293 wild type cell line counter screen (AID 1920065)
# Method in brief: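 Wild-type HEK293 cells plated 18 h, loaded with calcium dye 1 h at 37 C, then compounds added in agonist mode (ATP as positive control). Kinetic fluorescence Ex/Em 480/540 recorded 3 min at 1 sec intervals; 15 concentrations, triplicate.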
# [4] = p53 small molecule agonists, cell-based qHTS assay with human liver microsomes: qHTS cell viability counter screen (AID 1963579); also: nearly all actives have a fitted effect of over 45% in size; also: potency is read from the fitted curve at half-maximal effect
# Method in brief: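 Metabolic activation used human liver microsomes and NADPH, both 0.5 mg/mL final, over 16 hours at 37 C on p53RE-bla cells (4,000/well). Cytotoxicity measured by CellTiter-Glo luminescence, 30 min at room temperature.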
# [5] = p53 small molecule agonists, cell-based qHTS assay with rat liver microsomes: qHTS cell viability counter screen (AID 1963580); also: nearly all actives have a fitted effect of over 45% in size
# Method in brief: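 HCT-116 p53RE-bla, 4,000 cells/well, 5 h pre-incubation; cpd + rat liver microsomes 0.5 mg/mL + NADPH 0.5 mg/mL (final); 16 h, 37 C; CellTiter-Glo, 30 min RT; luminescence.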
# [6] = p53 small molecule agonists, cell-based qHTS assay: qHTS cell viability counter screen (AID 1963581); also: nearly all actives have a fitted effect of over 45% in size
# Method in brief: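 p53RE-bla HCT-116 cells, compounds added 5 h after plating and incubated 16 h at 37 C. Cytotoxicity measured in the same wells as intracellular ATP by CellTiter-Glo luminescence after 30 min at room temperature.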
# [7] = target: 5-hydroxytryptamine receptor 2A (Homo sapiens) (UniProt P28223); assay: 5-hydroxytryptamine receptor 2A (HTR2A) small molecule agonists, cell-based qHTS assay (AID 1963587); also: nearly all actives have a fitted effect of over 30% in size
# Method in brief: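 Kinetic calcium-flux fluorescence (2 min, 1 sec intervals) after compound addition in agonist mode. HTR2A-CHO cells were cultured 18 h, then dye-loaded 1 h at 37 C.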
# [8] = target: Muscarinic acetylcholine receptor M1 (Homo sapiens) (UniProt P11229); assay: Cholinergic receptor muscarinic 1 (CHRM1) small molecule antagonists, cell-based qHTS assay (AID 1963588); also: nearly all actives have a fitted effect of over 40% in size
# Method in brief: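 CHRM1-CHO calcium-flux assay, antagonist mode. Cells were seeded 18 h, dye-loaded 1 h at 37 C and given compound for 5 min at RT, then acetylcholine was added at 50nM. FDSS fluorescence was read 3 min; 15 concentrations, three runs.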
# [9] = target: Muscarinic acetylcholine receptor M1 (Homo sapiens) (UniProt P11229); assay: Cholinergic receptor muscarinic 1 (CHRM1) small molecule agonists, cell-based qHTS assay (AID 1963589); also: nearly all actives have a fitted effect of over 35% in size
# Method in brief: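 CHO cells stably expressing human CHRM1 were loaded with calcium dye for 1 h at 37 C, then compound was added in agonist mode. Intracellular calcium fluorescence was followed kinetically at 1 s intervals. Fifteen concentrations were tested in three independent runs.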
# [10] = cAMP Responsive Elements (CRE) small molecule antagonists, cell-based qHTS assay (AID 1963591; active = well fitted inhibition curve with a large enough effect in the signal ratio in the repeat runs, not every such curve was filed as active; the % refers to the signal ratio)
# Method in brief: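 CRE-bla HEK293T cells plated 18 h, then given compound plus NKH477 at 0.25 uM final for 3 h at 37C. Beta-lactamase reporter read with LiveBLAzer B/G FRET substrate after 2 h at room temperature.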
# [11] = target: D(2) dopamine receptor (Homo sapiens) (UniProt P14416); assay: Dopamine D2 receptor (DRD2) small molecule agonists, cell-based qHTS assay (AID 1963594); also: nearly all actives have a fitted effect of over 35% in size
# Method in brief: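 cAMP accumulation in DRD2-HEK293 cells measured by HTRF after 1 h detection; compounds added 10 min before NKH477 (200nM […]) forskolin-analogue stimulation, 30 min at room temperature, with Ro20-1724 present at 0.1 mM final.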
# [12] = target: D(2) dopamine receptor (Homo sapiens) (UniProt P14416); assay: Dopamine D2 receptor (DRD2) small molecule antagonists, cell-based qHTS assay (AID 1963595; active = well fitted inhibition curve with a large enough effect in the signal ratio in the repeat runs, with a control signal flat; the % refers to the signal ratio; also: potency is read from the fitted curve at half-maximal effect)
# Method in brief: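 Antagonist mode in DRD2-HEK293 cells: after compound addition with 0.1 mM Ro20-1724, cells received quinpirole (12 nM) and NKH477 (200 nM) for 30 min at room temperature; HTRF cAMP read after 1 h detection.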
# [13] = p53 small molecule agonists, cell-based qHTS assay with rat liver microsomes (AID 1963578)
# Method in brief: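 Metabolic activation by rat liver microsomes and NADPH, each 0.5 mg/mL final, added right after compounds to p53RE-bla reporter cells (4,000/well, plated 5 h earlier). 16 h at 37 C, then LiveBLAzer substrate for 2 h at room temperature in the dark; fluorescence read-out.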
# [14] = p53 small molecule agonists, cell-based qHTS assay (AID 1963582; active = well fitted activation curve with a large enough effect in the signal ratio in the repeat runs, not every such curve was filed as active; the % refers to the signal ratio)
# Method in brief: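 p53RE-bla reporter cells, compounds added in DMSO after 5 h plating, incubated 16 h at 37 C. Beta-lactamase read via 2 h room-temperature LiveBLAzer B/G FRET substrate, fluorescence intensity.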
# [15] = target: 5-hydroxytryptamine receptor 2A (Homo sapiens) (UniProt P28223); assay: 5-hydroxytryptamine receptor 2A (HTR2A) small molecule antagonists, cell-based qHTS assay (AID 1963586); also: nearly all actives have a fitted effect of over 45% in size
# Method in brief: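 Antagonist-mode intracellular calcium assay: DOI (4 nM) added after 5 min compound pre-incubation at room temperature to dye-loaded HTR2A-CHO cells. Fluorescence followed for 3 min, sampled every second.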
# [16] = cAMP Responsive Elements (CRE) small molecule agonists, cell-based qHTS assay (AID 1963590); also: potency is read from the fitted curve at half-maximal effect
# Method in brief: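 CRE-bla HEK 293T cells, 2,000/well in DMEM with 10% dialyzed FBS and 25 mM HEPES, pre-incubated 18 h at 37 C, then exposed to compound 3 h at 37 C. Beta-lactamase reporter read with LiveBLAzer B/G FRET substrate after 2 h at room temperature.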
# [17] = target: Beta-2 adrenergic receptor (Homo sapiens) (UniProt P07550); assay: Adrenergic beta2 receptor (ADRB2) small molecule antagonists, cell-based qHTS assay (AID 1963592); also: series mostly up to about 92 µM; nearly all actives have a fitted effect of over 50% in size
# Method in brief: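 Cells (CHO, stable ADRB2 overexpression) incubated 18-20hr at 37C; compounds added from DMSO; agonist mix (1nM isoproterenol, 100uM IBMX, 25uM Ro-20-1724) added; 0.5hr RT; d2-cAMP and anti-cAMP-cryptate added; 1hr RT; 665/615 nm read.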
# [18] = target: Beta-2 adrenergic receptor (Homo sapiens) (UniProt P07550); assay: Adrenergic beta2 receptor (ADRB2) small molecule agonists, cell-based qHTS assay (AID 1963593);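 also: CHO cells stably overexpressing human ADRB2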
# Method in brief: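 CHO cells stably over-expressing ADRB2 were plated overnight at 37C, then dosed with compounds plus a stimulation mix containing 100uM IBMX and 25uM Ro-20-1724 for 0.5hr at room temperature. cAMP was measured by HTRF competition, 1hr.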
# [19] = p53 small molecule agonists, cell-based qHTS assay with human liver microsomes (AID 1963577);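 also: p53 response element beta-lactamase reporter cells with liver microsomes plus NADPH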
# Method in brief: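 With metabolic activation: human liver microsomes (0.5 mg/mL final) plus NADPH (0.5 mg/mL final) added alongside compounds to p53RE-bla cells; 16 h 37 C exposure; beta-lactamase read by LiveBLAzer fluorescence.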
# [20] = target: KiSS-1 receptor (Homo sapiens) (UniProt Q969F8); assay: Human kisspeptin (KISS1R) small molecule agonists, calcium flux assay in KISS1R-HEK293 cells (AID 1920064; active = well fitted curve in the direction sought with a large enough effect in the repeat runs; an effect the other way counts as inactive or inconclusive)
# Method in brief: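 HEK293 cells stably expressing human KISS1R were loaded with calcium dye for 1 h at 37 C, then given compound; fluorescence (Ex/Em 480/540) was read kinetically for 3 min. Fifteen concentrations, triplicate.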
# Chain of D(2) dopamine receptor (Homo sapiens) (P14416 whole entry, looked up): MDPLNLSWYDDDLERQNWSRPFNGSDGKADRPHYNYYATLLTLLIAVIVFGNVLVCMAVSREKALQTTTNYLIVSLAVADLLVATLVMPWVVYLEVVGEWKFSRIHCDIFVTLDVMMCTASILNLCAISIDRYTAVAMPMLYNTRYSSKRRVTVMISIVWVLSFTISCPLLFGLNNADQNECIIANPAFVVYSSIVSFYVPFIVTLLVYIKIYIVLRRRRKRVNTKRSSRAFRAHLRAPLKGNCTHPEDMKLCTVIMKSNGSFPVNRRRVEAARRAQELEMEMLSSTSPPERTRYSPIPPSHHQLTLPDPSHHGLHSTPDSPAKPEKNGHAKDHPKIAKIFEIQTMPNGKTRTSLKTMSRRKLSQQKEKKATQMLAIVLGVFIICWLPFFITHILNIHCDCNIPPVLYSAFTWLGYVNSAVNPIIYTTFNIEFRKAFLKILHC
# Chain of Muscarinic acetylcholine receptor M1 (Homo sapiens) (P11229 whole entry, looked up): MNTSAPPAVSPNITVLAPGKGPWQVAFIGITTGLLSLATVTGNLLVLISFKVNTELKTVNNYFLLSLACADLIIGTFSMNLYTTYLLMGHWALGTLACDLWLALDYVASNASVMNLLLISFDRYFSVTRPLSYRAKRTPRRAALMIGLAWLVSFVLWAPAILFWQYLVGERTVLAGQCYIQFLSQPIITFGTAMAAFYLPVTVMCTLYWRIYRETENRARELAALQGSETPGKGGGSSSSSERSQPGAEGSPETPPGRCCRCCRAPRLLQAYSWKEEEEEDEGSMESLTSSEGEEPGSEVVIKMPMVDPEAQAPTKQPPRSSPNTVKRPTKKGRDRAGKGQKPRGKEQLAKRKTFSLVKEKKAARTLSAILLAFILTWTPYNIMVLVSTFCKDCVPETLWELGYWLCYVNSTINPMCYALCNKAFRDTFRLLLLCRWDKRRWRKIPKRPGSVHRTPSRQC
# Chain of Beta-2 adrenergic receptor (Homo sapiens) (P07550 whole entry, looked up): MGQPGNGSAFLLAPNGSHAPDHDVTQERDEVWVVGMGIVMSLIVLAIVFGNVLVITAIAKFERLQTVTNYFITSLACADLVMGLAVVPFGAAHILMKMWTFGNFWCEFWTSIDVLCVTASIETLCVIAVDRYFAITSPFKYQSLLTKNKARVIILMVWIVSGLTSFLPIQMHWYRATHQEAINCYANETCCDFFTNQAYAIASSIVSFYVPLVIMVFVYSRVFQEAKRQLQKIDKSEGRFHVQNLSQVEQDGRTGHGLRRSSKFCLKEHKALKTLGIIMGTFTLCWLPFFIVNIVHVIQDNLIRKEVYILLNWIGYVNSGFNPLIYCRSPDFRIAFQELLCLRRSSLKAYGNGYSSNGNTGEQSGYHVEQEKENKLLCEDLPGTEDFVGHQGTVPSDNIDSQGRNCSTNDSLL
# Chain of 5-hydroxytryptamine receptor 2A (Homo sapiens) (P28223 whole entry, looked up): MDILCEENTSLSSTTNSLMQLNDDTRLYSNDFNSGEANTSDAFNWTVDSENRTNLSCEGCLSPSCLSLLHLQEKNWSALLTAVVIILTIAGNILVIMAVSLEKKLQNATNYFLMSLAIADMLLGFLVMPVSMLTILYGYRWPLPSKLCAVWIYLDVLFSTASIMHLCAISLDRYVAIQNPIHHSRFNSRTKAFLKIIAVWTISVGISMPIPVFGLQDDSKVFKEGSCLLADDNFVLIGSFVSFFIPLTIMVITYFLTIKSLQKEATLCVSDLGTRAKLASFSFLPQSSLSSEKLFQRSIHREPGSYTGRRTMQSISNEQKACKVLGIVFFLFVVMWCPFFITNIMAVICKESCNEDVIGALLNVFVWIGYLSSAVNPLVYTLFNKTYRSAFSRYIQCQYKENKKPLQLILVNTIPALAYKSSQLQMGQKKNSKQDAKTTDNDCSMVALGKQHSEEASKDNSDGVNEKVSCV
# Chain of KiSS-1 receptor (Homo sapiens) (Q969F8 whole entry, looked up): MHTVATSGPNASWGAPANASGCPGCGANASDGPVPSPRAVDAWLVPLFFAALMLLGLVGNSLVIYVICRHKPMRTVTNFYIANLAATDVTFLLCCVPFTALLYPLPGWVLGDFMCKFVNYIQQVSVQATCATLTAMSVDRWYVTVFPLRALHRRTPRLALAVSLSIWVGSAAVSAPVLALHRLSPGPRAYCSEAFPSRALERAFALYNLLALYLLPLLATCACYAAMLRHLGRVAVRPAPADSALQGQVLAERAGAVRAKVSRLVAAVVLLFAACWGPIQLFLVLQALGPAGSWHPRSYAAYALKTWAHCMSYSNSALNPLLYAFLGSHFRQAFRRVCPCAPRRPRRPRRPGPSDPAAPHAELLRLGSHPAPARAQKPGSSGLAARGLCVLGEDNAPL
SMILES,Potency [1],Potency [2],Potency [3],Potency [4],Potency [5],Potency [6],Potency [7],Potency [8],Potency [9],Potency [10],Potency [11],Potency [12],Potency [13],Potency [14],Potency [15],Potency [16],Potency [17],Potency [18],Potency [19],Potency [20]
Oc1ccc2cc(SSc3ccc4cc(O)ccc4c3)ccc2c1,inactive,68.7 µM (active) and 68.6 µM (active),inactive,inactive,inactive,inactive,inactive,inactive,inactive,inactive,inactive,inactive,,,,,,,,
C=CCn1cc[n+](C)c1,inactive,inactive,inactive,inactive,inactive,inactive,inactive,inactive,inactive,inactive,inactive,,inactive,inactive,inactive,inactive,inactive,inactive,,
NC(=O)C1CO1 (stereo not drawn),inactive,inactive,inactive,inactive,,inactive,inactive,inactive,inactive,inactive,inactive,,,inactive,inactive,inactive,inactive,inactive,inactive,
OC1(c2ccc(Cl)cc2)CCNCC1,inactive,inactive,inactive,inactive,inactive,inactive,inactive,inactive,inactive,inactive,,inactive,,inactive,inactive,inactive,inactive,inactive,inactive,
OC[C@H]1O[C@@H]2O[C@H]3[C@H](O)[C@@H](O)[C@@H](O[C@H]4[C@H](O)[C@@H](O)[C@@H](O[C@H]5[C@H](O)[C@@H](O)[C@@H](O[C@H]6[C@H](O)[C@@H](O)[C@@H](O[C@H]7[C@H](O)[C@@H](O)[C@@H](O[C@H]1[C@H](O)[C@H]2O)O[C@@H]7CO)O[C@@H]6CO)O[C@@H]5CO)O[C@@H]4CO)O[C@@H]3CO,inactive,inactive,inactive,inactive,inactive,inactive,,,,inactive,inactive,inactive,,,,inactive,inactive,inactive,,
O=C(O)c1cc(=O)c2ccccc2o1,inactive,inactive,inactive,inactive,inactive,,inactive,inactive,,,inactive,inactive,inactive,inactive,inactive,inactive,inactive,inactive,inactive,
CO[Si](C)(C)OC,inactive,inactive,inactive,inactive,inactive,inactive,inactive,inactive,inactive,inactive,inactive,inactive,,inactive,inactive,inactive,inactive,inactive,inactive,
CN(CCOc1ccc(CC2SC(=O)NC2=O)cc1)c1ccccn1 (stereo not drawn),inactive,inactive,inactive,inactive,inactive,inactive,,,,,inactive,inactive,inactive,,,,inactive,,inactive,
N=C(N)c1ccc2cc(OC(=O)c3ccc(N=C(N)N)cc3)ccc2c1,inactive,inactive,inactive,inactive,inactive,,inactive,inactive,inactive,inactive,inactive,inactive,inactive,inactive,inactive,inactive,inactive,inactive,inactive,
CC/C=C\C/C=C\C/C=C\CCCCCCCC(=O)O,inactive,60.6 µM (active) and 54.5 µM (active),inactive,inactive and 20.4 µM (active),inactive,inactive,inactive,inactive,inactive,,inactive,inactive,,,inactive,,inactive,inactive,,
O=[N+]([O-])c1ccc(F)cc1F,inactive,inactive,inactive,inactive,inactive,inactive,inactive,inactive,inactive,inactive,inactive,inactive,,inactive,inactive,inactive,inactive,inactive,,
Nc1ncnc2c1ncn2[C@@H]1O[C@H](COP(=O)(O)O)[C@@H](O)[C@H]1O,inactive,inactive,inactive,inactive,inactive,inactive,inactive,inactive,inactive,inactive,,0.944 µM (active),,inactive,inactive,11.9 µM (active),inactive,inactive,inactive,
Nc1ccc(Cl)c(N)c1,inactive,inactive,inactive,inactive,inactive,inactive,inactive,inactive,inactive,inactive,inactive,inactive,,,,inactive,inactive,inactive,,
Cc1cccc(C)c1NC(=O)CN1CCCCCC1,inactive,inactive,inactive,,inactive,inactive,inactive,inactive,inactive,inactive,inactive,inactive,inactive,inactive,,inactive,inactive,inactive,,
CN(C)c1ccc(C(=N)c2ccc(N(C)C)cc2)cc1,24 µM (active) and 23.4 µM (active),60.4 µM (active) and 52.4 µM (active),inactive,inactive,inactive,,inactive,,,inactive,inactive,inactive,,,inactive,,inactive,inactive,,
CNC(=O)Nc1ccc(Cl)c(Cl)c1,inactive,inactive,,inactive,inactive,inactive,inactive,inactive,inactive,inactive,inactive,inactive,,inactive,inactive,inactive,inactive,inactive,inactive,
COc1ccc(C(=O)c2cccc(O)c2)c(OC)c1,inactive,inactive,inactive,inactive,inactive,inactive,inactive,inactive,inactive,inactive,inactive,inactive,inactive,inactive,inactive,inactive,,,inactive,inactive
